# Assay outcomes (PubChem)
# This is a sample that favours compounds with a hit; in the whole collection about 4.6% have one here.
# USP10 inh: blocks human USP10 ubiquitin-rhodamine cleavage; inhibition, % at 20 µM; purified USP10, Ub-rhodamine fluorescence, 60 min; hit rate 1.1% among 47,000
# USP8 inh: blocks human USP8 ubiquitin-rhodamine cleavage; P40818; purified USP8, Ub-rhodamine cleavage fluorescence, 30 min; inhibition, % at 20 µM; hit rate 4.2% among 47,000; AID 1645853
# USP7 block: human USP7 deubiquitinase inhibition. purified USP7, Ub-rhodamine cleavage fluorescence. inhibition, % at 20 µM. AID 1645854. hit rate 0.3% among 47,000
# UCHL1 inh: blocks human UCHL1 ubiquitin-rhodamine cleavage | inhibition, % at 20 µM | purified UCHL1, Ub-rhodamine cleavage fluorescence | hit rate 0.2% among 47,000 | P09936
# Active calls of the source: *. No stated cut-off is given here; in the data, active means inhibition above about 30%; inactive means the rest.
SMILES,USP10 inh,USP8 inh,USP7 block,UCHL1 inh
COc1c(C)c(O)c2c(c1C)COC2=O,-2,2,1,-1
Cn1ccc2ccn(Cc3nc(-c4ccccn4)no3)c(=O)c21,-4,15,2,1
CCn1c(SCc2nc(N)c3ccccc3n2)nc2ccccc21,-3,33*,-5,2
O=C(Cn1cnc(-c2noc(-c3ccc(F)cc3)n2)c1)NC1CCCCC1,11,52*,6,3
O=C(NCCCn1ccnc1)c1nn(-c2ccc(F)cc2)cc1OCc1ccccc1,0,-53,-8,-2
CC1CCc2c(sc(N)c2C(=O)NC2CCCC2)C1 (configuration not stated),-9,37*,-28,-19
Cn1cc(-c2nc(C(=O)Nc3ccc(C#N)cc3)cs2)c2cccnc21,14,85*,10,2
Cc1cc(S(N)(=O)=O)cc(NC(=O)C2CCCN(C(=O)c3ccc(F)cc3)C2)c1C (configuration not stated),-3,-4,-2,-4
COc1ccc(S(=O)(=O)N2CCC3(CC2)OC(=O)Nc2ccccc23)cc1,5,39*,8,3
CCCOc1ccc(/C(O)=C2\C(=O)C(=O)N(CCN(C)C)C2c2ccccc2)cc1 (configuration not stated),0,1,1,-1
CCn1cc(CNC(=O)c2ccc(C)s2)cn1,0,-1,0,2
Cc1cccc(C(=O)Nc2nnc(Cc3cn(C)c4ccccc34)s2)c1,15,34*,-7,1
O=C(Cn1c(=O)n(CCC(=O)NC2CCCC2)c(=O)c2ccccc21)Nc1ccccc1F,2,15,6,3
Cc1nn(-c2nc3ccccc3[nH]2)c2c1C(c1ccsc1)CC(=O)N2 (configuration not stated),6,11,2,0
Cc1cccc(NC(=O)C(C)n2cnc3onc(C)c3c2=O)c1C (configuration not stated),0,-3,4,1
COc1c(C)cccc1C(=O)Nc1ccc(-c2nc3ccccc3[nH]2)cc1,-2,0,0,-7
COc1ccc(NC(=O)Cn2c(=O)n(CCC(=O)NCc3ccccc3)c(=O)c3sccc32)cc1Cl,49*,19,20,4
Cc1ccc(NC(=O)Cc2nnc3cc(-c4nc(C)no4)ccn23)cc1,46*,62*,39*,6
Cc1cc(C)cc(NC(=O)c2c(O)c3ccccc3[nH]c2=O)c1,9,42*,9,4
Cc1cccc(-c2noc(-c3c(O)c4cnn(Cc5ccccc5)c4[nH]c3=O)n2)c1,1,-7,1,-3
Cn1c(=O)c2c(nc3n(CCO)c(-c4ccc(Cl)cc4)cn23)n(C)c1=O,0,-11,-6,4
Cc1ccc(N2CC(C)Cn3c2nc2c3c(=O)n(CC(=O)OCc3ccccc3)c(=O)n2C)cc1 (configuration not stated),0,-7,-5,-4
O=C(CN(c1cccc(Cl)c1Cl)S(=O)(=O)c1ccccc1)N1CCCCCC1,4,-170,-9,0
O=C(Cc1ccc(-n2c(=O)c3ccccc3n(Cc3cccc(F)c3)c2=O)cc1)NC1CCCC1,16,21,6,-2
Cc1ccc(C)c(CNC(=O)C2CCN(c3cnc4nccnc4c3)CC2)c1,-5,-90,-41,-38
SMILES,USP10 inh,USP8 inh,USP7 block,UCHL1 inh
O=C(O)c1cccnc1N1CCCC1c1ccccc1 (configuration not stated),-2,47*,0,0
COc1cc(O)c2c(=O)oc3c(O)c(OC)cc(C)c3c2c1,4,3,-1,-3
CC1=C[C@H]2N(c3ccc(C)cc31)[C@H](C(=O)c1cccs1)[C@@H](C(=O)c1ccc(F)cc1)[C@]21C(=O)Nc2ccccc21,1,78*,8,2
Cc1cccc(-c2nnn3c2nc(NCC2CCCO2)c2ccccc23)c1 (configuration not stated),26,67*,10,2
COc1cc2c(C#N)c(N3CCCC3)nc3c2c(n1)NC(C)(c1ccc(-c2ccccc2)cc1)N3 (configuration not stated),-7,39*,35*,17
Cc1ccc(-n2nnnc2-c2cnc3cc(Cl)ccc3c2N)cc1,15,44*,18,7
COc1cccc(-n2ccc(=O)c(-c3nc(-c4cccc(C)c4)no3)n2)c1,-6,7,-10,-12
CCCCN1CCS(=O)(=O)c2c(Cl)c(F)nc(Oc3ccc(OC)cc3)c21,9,50*,7,7
CCN(CC)c1ccc(NC(=O)Cn2cnc3ccsc3c2=O)cc1,5,0,0,-2
Fc1cccc(-c2nnc3sc(-c4ccco4)nn23)c1,0,43*,6,0
